Reference: PubChem BioAssay

Test: COS7 lysate on small-molecule microarray, probe aHis, 635 nm (AID 1123);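 further: z-score combines 667nm fluorescence intensity with signal-to-noise per printed compound spot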
Details: COS7 cell lysate, fluorescence, higher = more signal

| SMILES | composite z-score |
| --- | --- |
| CCCCC=C[C@@H](NC(=O)c1ccc(C(F)(F)F)cc1)c1ccccc1 | 0.0379 |
| CC(c1ccccc1)C(O)C1C=CC2C(=O)N(c3ccccc3)C(=O)C2N1Nc1ccc(C#N)cc1 (configuration not stated) | 3.28 |
| CC(C)(C)N1CC=CC23O[C@@H]4/C=C\CCCOC(=O)C4[C@H]2C(=O)N(CCCCCCO)[C@@H]3C1=O (some centres not stated) | 0.185 |
| COc1ccc(C(O)C2C=CC3C(=O)N(C)C(=O)C3N2Nc2ccc([N+](=O)[O-])cc2[N+](=O)[O-])cc1OCc1ccccc1 (configuration not stated) | 2.36 |
| C=CC[C@]1(C(=O)N(C)C)COC(c2ccc(OCCCO)cc2)=N1 | 3.5 |
| C[C@@H](OCc1ccccc1)C1NC(=O)[C@@]23C(=O)N[C@@H](Cc4ccccc4)C2[C@H](C)[C@@]2(C)O[C@H]2C3/C=C/C/C=C\CNC(=O)[C@H](Cc2ccccc2)NC1=O (some centres not stated) | 0.332 |
| COc1ccc([Si](C)(C)[C@H]2[C@H](CCO)O[C@@]3(C(=O)N(Cc4ccc(N5CCOC5=O)cc4)c4ccccc43)[C@@H]2C)cc1 | 1.5 |
| C=CCC(OC(C)=O)[C@@H]1[C@@H](N(Cc2ccc(-c3ccccc3)cc2)C(=O)c2ccc(C)cc2)c2cc(OCCCO)ccc2N1C(=O)c1ccc2ccccc2c1 (some centres not stated) | 0.756 |
| CC(C)C(=C=CC[C@@H](O)c1cccc(OCCO)c1)CCO | 0.502 |
| COCCOC(=O)N1C(=O)[C@@]2(c3cc(C#CC4(O)CCCCCC4)ccc31)[C@H](c1ccc(OCCO)cc1)N1[C@H](c3ccccc3)[C@H](c3ccccc3)OC(=O)[C@H]1[C@@H]2C(=O)N1CCCCCCC1 | 2.47 |
| Cc1ccc(F)cc1S(=O)(=O)N[C@@H]1CCN(Cc2ccc3[nH]ccc3c2)C1 | 0.95 |
| C=C(COC)/C(=C/C[C@@H](OC(C)=O)c1ccccc1OCCO)c1cc(C(=O)OC)ccc1OC | 0.283 |
| C=CCN1C(=O)[C@]2(O[C@H](CCO)[C@@H]([Si](C)(C)c3ccc(OC)cc3)[C@@H]2C)c2ccccc21 | 0.621 |
| COc1ccc(CCNC(=O)[C@@H]2c3ccccc3C(=O)N(CC34CC5CC(CC(C5)C3)C4)[C@H]2c2ccc(CO)cc2)cc1 | 1.7 |
| C=CCC(OC(C)=O)[C@@H]1[C@@H](N(Cc2cccc3ccccc23)C(=O)c2ccc(C)cc2)c2cc(OCCCO)ccc2N1C(=O)c1ccc2ccccc2n1 (some centres not stated) | 0.72 |
| COCCCNC(=O)[C@@H]1c2ccccc2C(=O)N(Cc2cc(C(F)(F)F)cc(C(F)(F)F)c2)[C@H]1c1ccc(CO)cc1 | 1.68 |
| CCOC(=O)C[C@H]1[C@H](OC(=O)c2ccc(C(=O)c3ccccc3)cc2)[C@@H](NC(=O)c2ccc3ccccc3c2)c2cc(OCCCO)ccc2N1C(=O)c1ccc2ccccc2n1 | 0.853 |
| C=CCN1C(=O)[C@]2(O[C@H](CCn3cc([C@H](O)c4ccccc4)nn3)[C@@H]([Si](C)(C)c3ccc(OC)cc3)[C@@H]2C)c2cc(N3C(=O)c4cccc5cccc3c45)ccc21 | 0.515 |
| CN(C)CCCC[C@@H]1NC(=O)[C@H]2C[C@@H](C(=O)O)[C@@H](c3cccc(OCCO)c3)N2C1=O | 0.699 |
| C=CCC(OC(C)=O)[C@@H]1[C@@H](N(Cc2ccc(-c3cccc(C(F)(F)F)c3)o2)C(=O)c2cccc3ccccc23)c2cc(OCCCO)ccc2N1C(=O)c1ccc2ccccc2c1 (some centres not stated) | 0.289 |
| C=C(COC)/C(=C/C[C@H](OC(=O)c1ccncc1)c1ccc(OCCO)cc1)c1cc(C(=O)OC)ccc1OC | 1.39 |
| COCCOC(=O)N1C(=O)[C@@]2(c3cc(C#CCC(C(=O)OC)C(=O)OC)ccc31)[C@H](C(=O)N1CCc3cc(OC)c(OC)cc3C1)[C@H]1C(=O)O[C@H](c3ccccc3)[C@H](c3ccccc3)N1[C@@H]2c1ccc(O)cc1 | 1.72 |
| Cc1ccc(S[C@]2(C(=O)NC3CC3)CC(=O)N(Cc3cc(C(F)(F)F)cc(C(F)(F)F)c3)[C@@H]2c2ccc(CO)cc2I)cc1 | 1.18 |
| COc1ccc([Si](C)(C)[C@H]2[C@H](CCn3cc([C@H](O)c4ccccc4)nn3)O[C@@]3(C(=O)N(C)c4c(Br)cc(C)cc43)[C@@H]2C)cc1 | -0.215 |
| CCCCC(O)C1C=CC2C(=O)NC(=O)C2N1Nc1ccc(Cl)cc1Cl (configuration not stated) | 2.54 |
| C=CCC(OC(C)=O)[C@@H]1[C@@H](N(Cc2ccc(-c3ccccc3)cc2)C(=O)c2ccc(-c3ccccc3)cc2)c2cc(OCCCO)ccc2N1C(=O)c1ccc2ccccc2n1 (some centres not stated) | -0.137 |
| COc1ccc([Si](C)(C)[C@H]2[C@H](CCO)O[C@@]3(C(=O)N(Cc4ccccc4)c4ccc(N(C=O)c5ccccc5)cc43)[C@@H]2C)cc1 | 0.929 |
